PubChem BioAssay AID488789 (Broad Institute, 2010)
Results with a measured potency or affinity are listed apart. Records with an inconclusive call do not appear. Activity calls are given as the source filed them.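 How the source made its calls: active means samples whose fitted half-maximal inhibition concentration is no more than ten times the top valid dose tested; inconclusive means flat response between -70 and -30, or invalid curve fit; inactive means flat within 30 of zero, potency above limit, or signal rising.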

What follows are compounds tested against Trypsin (Sus scrofa) (UniProt P00761) (assay: trypsin protease activity blockade – biochemical, quenched peptide fluorescence, cherry-pick, selectivity assay for Rce1 protease inhibitor project, dose response (AID 488789;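 further: more negative means stronger trypsin inhibition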)). Conditions: porcine trypsin, quenched peptide cleavage fluorescence; series mostly up to 10 µM.
Trypsin (Sus scrofa), sequence (P00761 whole entry, looked up): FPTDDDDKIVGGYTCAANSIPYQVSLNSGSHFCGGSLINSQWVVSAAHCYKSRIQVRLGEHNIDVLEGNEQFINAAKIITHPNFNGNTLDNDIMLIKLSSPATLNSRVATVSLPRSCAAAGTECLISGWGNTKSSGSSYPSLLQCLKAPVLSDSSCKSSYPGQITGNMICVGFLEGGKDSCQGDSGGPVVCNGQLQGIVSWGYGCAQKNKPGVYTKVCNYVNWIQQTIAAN

outcome, inactive:
O=C(Nc1ccc2c(c1)CCC2)c1ccccc1Br, CC(=O)OCC(=O)[C@@]12OC3(CCCC3)O[C@@H]1C[C@H]1[C@@H]3CCC4=CC(=O)C=C[C@]4(C)[C@@]3(F)[C@@H](O)C[C@@]12C, CCOC(=O)[C@@H]1[C@H]2COc3ccc(Br)cc3[C@@H]2N2C(=O)N(c3cccc(Cl)c3)C(=O)[C@]12C, COc1ccccc1C1=NN(C2=NN=C(N)Cc3ncnn32)C(O)(C(F)(F)F)C1 (stereo not given), O=C1NC2(C=Cc3c(ccc4ccccc34)O2)Oc2ccccc21 (stereo not given), Oc1c(N=NC(=S)Nc2ccccc2F)c2ccccc2n1Cc1ccccc1Cl, COc1ccc(C(=O)/C=C/c2ccc(OC)cc2OC)c(O)c1, COc1ccc(Br)cc1C(=O)Nc1cc(C)cc(C)c1, CCOc1cccc(-c2nn(-c3ccccc3)cc2/C=C(/C#N)C(=O)NCCCn2ccnc2)c1, CCOC(=O)C1CCCN(S(=O)(=O)c2cc3[nH]c(=O)c(=O)[nH]c3cc2C)C1 (stereo not given), O=C(COc1ncnc2cc([N+](=O)[O-])ccc12)NC(=O)NC1CCCCC1, FC(F)(F)c1cc(Oc2ccccc2)ncc1-c1nnc(-c2ccccc2Cl)o1, CCN(Cc1ccccc1)c1ccc(/C=N/N=C(N)N)cc1, Cc1ccc(-c2nc(SCC(=O)N(C)C3CCS(=O)(=O)C3)[nH]c2-c2ccc(C)cc2)cc1 (stereo not given), Cc1cccc(NS(=O)(=O)c2ccc(C)c(C(=O)OCC(=O)Nc3cc(C)on3)c2)c1
